Test results taken from the supplement of paper PMC10849652.
The full data set covers some 7,900 targets. This sample favours those with a hit. About 0.6% of all pairs of compound and target were hits. A number with no mark means an inactive call.

Legend:
Assay in all cases: log2 fold change, soluble protein after heating vs DMSO (PISA); higher = thermal stabilisation; K562 cells, 10 uM, 30 min; active = over 0.2 and 3.5 SD of the protein, either way, in both replicates (recomputed)
erlotinib = compound: C#Cc1cccc(Nc2ncnc3cc(OCCOC)c(OCCOC)cc23)c1 [erlotinib]
In short: (§1)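 Aliquots of K562 cells (2×10^6 cells/mL) treated with 10 μM compound for 30 min were heated for 3 min over 48°C-58°C. After pooling and extraction in PBS with 0.5% NP-40 at 4°C, soluble protein from a 21,000xg, 90 min spin was quantified by TMTpro 16plex LC-MS/MS with channel sums equalised. Thermal stability is expressed against control samples, from duplicates, as a log2 fold change.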

[1] = compound: C/C(=N\NC(=O)C1=CC(=CC=C1)S(=O)(=O)N2CCOCC2)/C3=C(C=CC(=C3)Cl)O
In short: as §1

[2] = compound: C1=CC(=C(C=C1Cl)C2=NC3=NC=CN=C3C(=N2)NC4=CC=NC=C4)F
In short: as §1

[3] = compound: C1=CC(=CC=C1C2=NC3=C(N2)C=C(C=C3)C(=O)N)OC4=CC=C(C=C4)Cl
In short: as §1

[4] = compound: C1=CC2=C(C=CC(=C2)/C=C\3/C(=O)NC(=NCC4=CC=CS4)S3)N=C1
In short: as §1

[5] = compound: C1=CC2=NC=CN=C2C=C1/C=C/3\C(=O)NC(=O)S3
In short: as §1

[6] = compound: C1=CC=C(C=C1)C2=NC(=C(N2)C3=CC=NC=C3)C4=CC(=C(C=C4)Cl)O
In short: as §1

[7] = compound: C1=CC=C2C(=C1)C3=NNC4=CC=CC(=C43)C2=O
In short: as §1

[8] = compound: C1CCN(C1)C(=O)NC2=CC=CC(=C2)NC3=NC=C(C(=N3)NCCC4=CN=CN4)Br
In short: as §1

[9] = compound: C1CN(CCC1(CC2=CC=C(C=C2)Cl)N)C3=NC=NC4=C3C=CN4
In short: as §1

IRAK-1-4 Inhibitor I = compound: C1COCCN1CCN2C3=CC=CC=C3N=C2NC(=O)C4=CC(=CC=C4)[N+](=O)[O-] [IRAK-1-4 Inhibitor I]
In short: as §1

ibrutinib = compound: C=CC(=O)N1CCC[C@@H](n2nc(-c3ccc(Oc4ccccc4)cc3)c3c(N)ncnc32)C1 [ibrutinib]
In short: as §1

[10] = compound: CC(=O)c1cnc2ccc(-c3cc(Cl)c(O)c(Cl)c3)nc2c1N[C@H]1CC[C@H](CN(C)C)CC1
In short: as §1

ralimetinib = compound: CC(C)(C)Cn1c(N)nc2ccc(-c3[nH]c(C(C)(C)C)nc3-c3ccc(F)cc3)nc21 [ralimetinib]
In short: as §1

[11] = compound: CC(C)(O)CC(=O)NCCn1ccc2ncnc(Nc3ccc(Oc4cccc(C(F)(F)F)c4)c(Cl)c3)c21
In short: as §1

[12] = compound: CC(C)C1=C2N=C(C=C(N2N=C1)NCC3=CC=CC=C3)NCCCCCCN
In short: as §1

[13] = compound: CC(C)C[C@@H](C=O)NC(=O)[C@H](CC(C)C)NC(=O)[C@H](CC(C)C)NC(=O)OCc1ccccc1
In short: as §1

pinometostat = compound: CC(C)N(C[C@H]1O[C@@H](n2cnc3c(N)ncnc32)[C@H](O)[C@@H]1O)[C@H]1C[C@@H](CCc2nc3cc(C(C)(C)C)ccc3[nH]2)C1 [pinometostat]
In short: as §1

[14] = compound: CC1=C(C(CC(=O)N1)C2=CC=C(C=C2)C(F)(F)F)C(=O)NC3=C(C=C4C(=C3)C=NN4)F
In short: as §1

[15] = compound: CC1=C(C2=C(C=C1)C(=O)C3=CC=CC=C3N2CCCN)C
In short: as §1

Sequence of UniProt P06400 (P06400 whole entry, looked up): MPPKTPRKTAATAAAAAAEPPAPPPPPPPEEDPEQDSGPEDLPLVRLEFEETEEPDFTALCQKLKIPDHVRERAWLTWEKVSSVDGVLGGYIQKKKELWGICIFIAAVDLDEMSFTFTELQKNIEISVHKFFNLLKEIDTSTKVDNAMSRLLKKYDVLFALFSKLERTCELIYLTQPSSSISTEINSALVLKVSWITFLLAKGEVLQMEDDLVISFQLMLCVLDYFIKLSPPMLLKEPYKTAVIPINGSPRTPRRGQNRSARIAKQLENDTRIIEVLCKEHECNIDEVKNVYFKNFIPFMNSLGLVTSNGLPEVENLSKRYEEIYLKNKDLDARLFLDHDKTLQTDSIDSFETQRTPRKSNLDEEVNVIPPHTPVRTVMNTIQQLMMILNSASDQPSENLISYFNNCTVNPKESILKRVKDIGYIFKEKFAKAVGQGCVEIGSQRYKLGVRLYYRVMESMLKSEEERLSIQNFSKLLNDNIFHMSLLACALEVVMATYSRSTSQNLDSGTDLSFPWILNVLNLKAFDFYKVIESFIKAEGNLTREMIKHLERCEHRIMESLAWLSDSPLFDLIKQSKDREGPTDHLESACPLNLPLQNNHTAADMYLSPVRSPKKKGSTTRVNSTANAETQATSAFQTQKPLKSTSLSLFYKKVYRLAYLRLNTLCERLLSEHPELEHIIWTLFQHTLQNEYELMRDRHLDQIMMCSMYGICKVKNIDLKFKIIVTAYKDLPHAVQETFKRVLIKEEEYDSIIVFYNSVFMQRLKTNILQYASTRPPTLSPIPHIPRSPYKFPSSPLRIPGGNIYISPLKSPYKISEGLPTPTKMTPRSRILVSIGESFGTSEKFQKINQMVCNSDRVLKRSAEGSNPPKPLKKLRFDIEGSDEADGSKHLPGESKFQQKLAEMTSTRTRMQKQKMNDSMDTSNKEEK
Sequence of UniProt Q9GZR1 (Q9GZR1 whole entry, looked up): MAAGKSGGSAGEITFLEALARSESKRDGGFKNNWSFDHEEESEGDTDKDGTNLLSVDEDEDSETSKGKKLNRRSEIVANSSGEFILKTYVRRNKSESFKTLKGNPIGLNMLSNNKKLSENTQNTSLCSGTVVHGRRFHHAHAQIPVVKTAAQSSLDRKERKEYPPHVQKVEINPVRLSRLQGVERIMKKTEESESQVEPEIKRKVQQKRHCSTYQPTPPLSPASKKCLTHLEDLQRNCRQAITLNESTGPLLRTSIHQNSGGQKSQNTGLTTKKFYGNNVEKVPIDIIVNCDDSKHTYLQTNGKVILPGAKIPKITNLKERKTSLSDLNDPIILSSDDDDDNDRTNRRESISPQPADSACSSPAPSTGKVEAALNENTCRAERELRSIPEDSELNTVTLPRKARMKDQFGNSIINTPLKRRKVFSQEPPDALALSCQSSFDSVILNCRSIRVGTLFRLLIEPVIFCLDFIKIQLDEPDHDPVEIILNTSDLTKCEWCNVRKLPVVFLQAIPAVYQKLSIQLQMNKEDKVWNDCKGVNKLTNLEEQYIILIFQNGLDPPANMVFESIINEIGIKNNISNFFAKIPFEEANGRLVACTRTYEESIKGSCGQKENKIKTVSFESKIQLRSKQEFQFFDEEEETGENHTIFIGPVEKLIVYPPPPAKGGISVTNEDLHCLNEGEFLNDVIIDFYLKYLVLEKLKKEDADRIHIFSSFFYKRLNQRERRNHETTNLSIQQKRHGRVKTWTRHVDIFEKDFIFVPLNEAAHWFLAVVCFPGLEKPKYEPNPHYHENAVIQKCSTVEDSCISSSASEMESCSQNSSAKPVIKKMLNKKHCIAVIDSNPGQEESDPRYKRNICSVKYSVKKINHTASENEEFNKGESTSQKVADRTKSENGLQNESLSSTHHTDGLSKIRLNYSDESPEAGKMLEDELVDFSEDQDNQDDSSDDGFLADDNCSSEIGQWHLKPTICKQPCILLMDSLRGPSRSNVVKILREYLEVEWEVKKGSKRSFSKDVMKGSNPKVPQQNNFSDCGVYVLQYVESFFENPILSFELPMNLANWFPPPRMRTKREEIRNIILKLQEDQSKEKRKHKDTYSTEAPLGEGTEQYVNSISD
Sequence of UniProt Q13546 (Q13546 whole entry, looked up): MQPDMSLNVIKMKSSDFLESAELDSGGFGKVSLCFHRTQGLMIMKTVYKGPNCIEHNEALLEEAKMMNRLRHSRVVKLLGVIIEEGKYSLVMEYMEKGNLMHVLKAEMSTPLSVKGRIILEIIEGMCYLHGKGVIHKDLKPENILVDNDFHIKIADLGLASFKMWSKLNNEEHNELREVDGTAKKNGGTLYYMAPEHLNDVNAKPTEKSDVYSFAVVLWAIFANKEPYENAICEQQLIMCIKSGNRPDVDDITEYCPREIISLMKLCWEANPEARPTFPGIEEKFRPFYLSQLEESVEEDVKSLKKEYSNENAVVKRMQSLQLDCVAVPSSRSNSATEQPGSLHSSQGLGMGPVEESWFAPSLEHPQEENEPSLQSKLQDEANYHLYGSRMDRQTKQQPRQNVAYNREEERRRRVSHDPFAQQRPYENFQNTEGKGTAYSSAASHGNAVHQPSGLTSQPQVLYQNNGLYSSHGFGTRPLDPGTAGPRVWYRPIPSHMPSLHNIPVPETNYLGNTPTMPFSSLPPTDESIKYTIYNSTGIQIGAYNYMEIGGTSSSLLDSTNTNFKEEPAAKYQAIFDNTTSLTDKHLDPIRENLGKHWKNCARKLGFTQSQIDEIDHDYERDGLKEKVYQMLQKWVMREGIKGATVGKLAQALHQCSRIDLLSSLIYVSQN
Sequence of UniProt O43665 (O43665 whole entry, looked up): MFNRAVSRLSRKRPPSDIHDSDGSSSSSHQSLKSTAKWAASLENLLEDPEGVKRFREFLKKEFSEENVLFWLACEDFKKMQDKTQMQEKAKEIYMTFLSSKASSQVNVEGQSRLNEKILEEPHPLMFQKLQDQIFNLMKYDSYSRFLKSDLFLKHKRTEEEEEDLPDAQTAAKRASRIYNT
Sequence of UniProt Q96EE3 (Q96EE3 whole entry, looked up): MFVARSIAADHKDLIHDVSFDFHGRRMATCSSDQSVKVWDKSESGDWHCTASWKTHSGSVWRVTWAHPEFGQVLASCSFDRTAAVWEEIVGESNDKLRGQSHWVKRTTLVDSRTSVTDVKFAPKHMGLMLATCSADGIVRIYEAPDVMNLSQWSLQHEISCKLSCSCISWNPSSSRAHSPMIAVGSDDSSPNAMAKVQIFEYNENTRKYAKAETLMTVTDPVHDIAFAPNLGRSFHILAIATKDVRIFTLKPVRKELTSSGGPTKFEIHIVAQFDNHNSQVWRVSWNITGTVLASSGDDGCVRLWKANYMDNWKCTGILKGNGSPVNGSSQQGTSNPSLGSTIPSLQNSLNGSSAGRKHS
Sequence of UniProt Q86VR2 (Q86VR2 whole entry, looked up): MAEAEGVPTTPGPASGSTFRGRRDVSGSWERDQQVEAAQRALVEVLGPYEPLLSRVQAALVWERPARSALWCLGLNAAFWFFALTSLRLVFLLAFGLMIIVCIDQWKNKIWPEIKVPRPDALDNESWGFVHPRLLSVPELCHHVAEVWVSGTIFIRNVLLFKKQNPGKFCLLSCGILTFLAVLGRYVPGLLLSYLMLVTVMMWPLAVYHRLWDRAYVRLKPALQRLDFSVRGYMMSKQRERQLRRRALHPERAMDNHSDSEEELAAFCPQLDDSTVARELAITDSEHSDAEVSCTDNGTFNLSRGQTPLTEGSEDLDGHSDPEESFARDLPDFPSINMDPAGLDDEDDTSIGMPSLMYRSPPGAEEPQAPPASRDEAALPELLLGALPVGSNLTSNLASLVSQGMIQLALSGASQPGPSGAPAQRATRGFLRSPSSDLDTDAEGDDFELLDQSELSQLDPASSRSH
Sequence of UniProt Q9NR46 (Q9NR46 whole entry, looked up): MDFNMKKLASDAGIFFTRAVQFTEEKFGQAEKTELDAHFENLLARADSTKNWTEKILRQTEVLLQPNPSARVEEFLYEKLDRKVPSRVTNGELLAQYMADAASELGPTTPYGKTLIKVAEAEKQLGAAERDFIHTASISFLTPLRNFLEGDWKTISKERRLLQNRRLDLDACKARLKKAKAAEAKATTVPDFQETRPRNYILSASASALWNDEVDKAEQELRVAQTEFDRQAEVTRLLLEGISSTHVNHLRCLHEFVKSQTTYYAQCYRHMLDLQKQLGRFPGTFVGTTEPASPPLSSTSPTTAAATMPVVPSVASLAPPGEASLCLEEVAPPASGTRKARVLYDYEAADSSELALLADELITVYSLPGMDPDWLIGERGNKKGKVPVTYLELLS
Sequence of UniProt O95470 (O95470 whole entry, looked up): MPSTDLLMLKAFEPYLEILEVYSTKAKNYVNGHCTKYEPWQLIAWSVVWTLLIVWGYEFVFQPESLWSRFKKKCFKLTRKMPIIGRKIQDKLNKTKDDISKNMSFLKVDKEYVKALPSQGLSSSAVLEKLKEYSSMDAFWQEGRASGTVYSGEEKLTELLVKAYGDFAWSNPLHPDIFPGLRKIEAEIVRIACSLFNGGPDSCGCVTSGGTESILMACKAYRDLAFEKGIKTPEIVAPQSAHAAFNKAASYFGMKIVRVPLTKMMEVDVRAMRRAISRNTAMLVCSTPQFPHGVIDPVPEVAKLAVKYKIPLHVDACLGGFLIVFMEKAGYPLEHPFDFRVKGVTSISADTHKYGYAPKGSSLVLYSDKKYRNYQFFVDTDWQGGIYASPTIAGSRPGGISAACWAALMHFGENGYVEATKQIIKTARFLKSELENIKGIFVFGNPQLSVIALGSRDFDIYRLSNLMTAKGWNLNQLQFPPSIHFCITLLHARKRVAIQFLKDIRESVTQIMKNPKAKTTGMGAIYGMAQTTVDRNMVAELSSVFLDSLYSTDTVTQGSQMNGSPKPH
Sequence of UniProt Q8TC12 (Q8TC12 whole entry, looked up): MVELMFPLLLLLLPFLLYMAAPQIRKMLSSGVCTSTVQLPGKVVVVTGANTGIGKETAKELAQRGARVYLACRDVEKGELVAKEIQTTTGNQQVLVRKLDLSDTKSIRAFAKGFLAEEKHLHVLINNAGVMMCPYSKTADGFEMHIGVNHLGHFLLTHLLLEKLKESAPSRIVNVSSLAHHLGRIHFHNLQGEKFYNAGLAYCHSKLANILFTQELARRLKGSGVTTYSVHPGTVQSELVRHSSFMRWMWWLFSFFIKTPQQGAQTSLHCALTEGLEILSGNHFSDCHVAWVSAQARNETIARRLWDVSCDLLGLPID

Row | Target | log2 fold change (erlotinib) | log2 fold change [1] | log2 fold change [2] | log2 fold change [3] | log2 fold change [4] | log2 fold change [5] | log2 fold change [6] | log2 fold change [7] | log2 fold change [8] | log2 fold change [9] | log2 fold change (IRAK-1-4 Inhibitor I) | log2 fold change (ibrutinib) | log2 fold change [10] | log2 fold change (ralimetinib) | log2 fold change [11] | log2 fold change [12] | log2 fold change [13] | log2 fold change (pinometostat) | log2 fold change [14] | log2 fold change [15]
1 | RIPK1 (UniProt Q13546) | 0.013 | -0.008 | -0.028 | 0 | 0.068 | -0.016 | 0.004 | 0.219 | 0.002 | -0.015 | -0.104 | -0.081 | -0.201 | 0.195 | -0.023 | -0.23 | 0.14 | 0.123 | -0.014 | 0.056
2 | RALA (UniProt P11233) | 0.087 | -0.005 | 0.033 | -0.05 | 0.005 | 0.056 | -0.076 | -0.045 | -0.066 | 0.104 | -0.005 | 0.038 | 0.018 | -0.113 | 0.096 | 0.103 | -0.033 | -0.123 | -0.024 | 0.054
3 | RGS10 (UniProt O43665) | -0.044 | 0.048 | 0.076 | 0.009 | -0.03 | 0.002 | 0.073 | -0.015 | -0.069 | 0.036 | 0.046 | 0.047 | -0.024 | 0.026 | -0.025 | -0.057 | -0.004 | 0.087 | -0.008 | 0.015
4 | SGPL1 (UniProt O95470) | -0.038 | -0.019 | -0.088 | -0.047 | 0.05 | -0.029 | 0.01 | -0.001 | -0.035 | -0.145 | -0.05 | -0.018 | -0.045 | 0.159 | 0.017 | 0.06 | 0.002 | 0.1 | -0.025 | 0.146
5 | RRAGB (UniProt Q5VZM2) | -0.028 | 0.047 | 0.004 | 0.023 | -0.13 | 0 | 0.021 | 0.082 | -0.048 | 0.037 | 0.034 | 0.029 | 0.08 | 0.002 | -0.012 | -0.162 | 0.011 | 0.039 | -0.016 | 0.026
6 | RETREG3 (UniProt Q86VR2) | 0.004 | 0.072 | 0.037 | 0.031 | -0.053 | 0.07 | 0.062 | -0.087 | -0.029 | 0.032 | 0.117 | -0.002 | -0.01 | -0.036 | -0.04 | -0.167 | 0.007 | 0.035 | -0.024 | -0.016
7 | SLC19A1 (UniProt P41440) | -0.023 | 0.029 | 0.159 | 0.022 | -0.006 | 0.103 | 0.118 | -0.008 | -0.009 | 0.08 | 0.017 | -0.025 | -0.034 | 0.005 | -0.061 | 0.104 | 0.045 | 0.052 | -0.045 | 0.073
8 | RAC3 (UniProt P60763) | 0.05 | -0.016 | 0.029 | -0.042 | 0.009 | 0.02 | -0.009 | -0.09 | -0.007 | 0.005 | 0.115 | 0.022 | 0.104 | -0.008 | 0.032 | 0.082 | -0.009 | -0.081 | 0.003 | 0.102
9 | RB1 (UniProt P06400) | -0.007 | 0.041 | 0.012 | 0.016 | 0.124 | 0.04 | 0.034 | -0.114 | -0.065 | -0.02 | 0.015 | 0.025 | -0.761 (active) | -0.06 | -0.054 | -0.386 (active) | 0.032 | -0.006 | -0.007 | -0.035
10 | RPS6KA1 isoform 2 (UniProt Q15418) | -0.032 | 0.104 | -0.082 | 0.107 | 0.034 | 0.039 | -0.135 | -0.377 (active) | -0.093 | 0.023 | -0.013 | -0.062 | -0.167 | -0.429 (active) | -0.092 | -0.164 | 0.059 | -0.006 | 0.017 | 0.018
11 | SCD (UniProt O00767) | 0.022 | -0.256 | 0.143 | -0.008 | 0.024 | 0.04 | -0.059 | -0.006 | 0.126 | 0.023 | 0.048 | -0.023 | 0.008 | -0.148 | -0.046 | -0.222 | 0.101 | 0 | 0.024 | -0.027
12 | RDH11 (UniProt Q8TC12) | -0.007 | -0.03 | 0.102 | 0.068 | 0.084 | -0.1 | 0.029 | 0.04 | -0.044 | -0.043 | 0.032 | 0.067 | -0.145 | 0.059 | -0.126 | -0.74 (active) | 0.117 | 0.013 | -0.028 | 0.103
13 | SH3GLB2 (UniProt Q9NR46) | 0.048 | 0.081 | -0.044 | -0.021 | 0 | 0.01 | -0.033 | -0.021 | -0.022 | -0.013 | 0.028 | 0.004 | -0.047 | 0.033 | 0.028 | -0.27 (active) | 0.066 | -0.004 | 0.001 | -0.021
14 | SENP6 (UniProt Q9GZR1) | 0.028 | 0.033 | 0.237 (active) | -0.049 | -0.029 | 0.08 | -0.011 | -0.078 | -0.061 | 0.049 | 0.005 | -0.018 | -0.063 | -0.031 | -0.058 | 0.094 | 0.043 | 0.004 | -0.028 | 0.057
15 | SEH1L isoform 1 (UniProt Q96EE3) | 0.018 | 0.073 | 0.012 | 0.043 | 0.049 | 0.064 | 0 | -0.06 | -0.02 | 0.035 | 0.028 | -0.021 | -0.056 | -0.014 | 0.03 | -0.019 | -0.026 | 0.011 | 0.039 | 0
16 | RPA3 (UniProt P35244) | -0.007 | 0.156 | 0.084 | 0.008 | -0.058 | -0.007 | 0.115 | 0.032 | -0.128 | -0.027 | 0.02 | 0.029 | 0.016 | 0.038 | -0.097 | -0.025 | -0.137 | 0.016 | 0.063 | 0.129
